Reference: PubChem BioAssay (NCATS)
Records with an inconclusive call do not appear. Entries that show only a call come without a potency. A number with no mark means an inactive call. Calls of active or inactive are those of the source. Calls follow the shape of the dose curve; as a rule, active = well fitted curve in the direction sought with a large enough effect; inconclusive = small, poorly fitted or top-dose-only effect, or another doubt; inactive = no such curve, though single readings can be large; an effect the other way counts as inactive or inconclusive.

How the values were obtained:
[1] = target: Rap guanine nucleotide exchange factor 3 (Homo sapiens) (UniProt O95398); assay: Confirmatory qHTS for antagonist of cAMP-regulated guanine nucleotide exchange factor 3 (EPAC1) (AID 1645880); conditions: EPAC1 Rap1B-BODIPY-GDP exchange, fluorescence; activity, negative = inhibition: at 115 µM (top of the series); also: nearly all actives have a fitted effect of over 55% in size; also: potency is read from the fitted curve at half-maximal effect
Rap guanine nucleotide exchange factor 3 (Homo sapiens), sequence (O95398 whole entry, looked up): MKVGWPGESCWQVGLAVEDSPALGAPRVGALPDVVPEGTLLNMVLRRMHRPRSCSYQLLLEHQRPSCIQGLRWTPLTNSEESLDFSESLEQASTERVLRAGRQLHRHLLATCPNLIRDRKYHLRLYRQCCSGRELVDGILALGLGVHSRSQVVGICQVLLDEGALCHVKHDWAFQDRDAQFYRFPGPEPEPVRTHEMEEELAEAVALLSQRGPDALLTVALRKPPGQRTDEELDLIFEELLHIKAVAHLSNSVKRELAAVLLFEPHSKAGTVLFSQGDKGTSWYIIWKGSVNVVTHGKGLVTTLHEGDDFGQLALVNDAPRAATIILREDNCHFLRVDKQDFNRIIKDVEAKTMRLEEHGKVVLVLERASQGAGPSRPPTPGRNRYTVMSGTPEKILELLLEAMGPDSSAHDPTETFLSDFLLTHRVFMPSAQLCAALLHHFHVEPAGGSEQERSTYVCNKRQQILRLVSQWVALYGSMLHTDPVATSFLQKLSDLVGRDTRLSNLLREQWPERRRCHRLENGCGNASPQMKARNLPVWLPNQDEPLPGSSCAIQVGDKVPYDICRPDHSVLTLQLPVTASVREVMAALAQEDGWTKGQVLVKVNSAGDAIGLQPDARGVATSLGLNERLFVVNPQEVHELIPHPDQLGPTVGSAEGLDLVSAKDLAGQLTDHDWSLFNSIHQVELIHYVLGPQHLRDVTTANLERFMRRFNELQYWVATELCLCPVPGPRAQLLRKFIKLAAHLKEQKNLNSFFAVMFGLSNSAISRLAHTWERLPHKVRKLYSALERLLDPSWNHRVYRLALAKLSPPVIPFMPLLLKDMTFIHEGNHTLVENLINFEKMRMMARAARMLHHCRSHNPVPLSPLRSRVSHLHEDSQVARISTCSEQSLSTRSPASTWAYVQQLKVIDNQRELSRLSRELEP
Method in brief: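 Nucleotide exchange uses 100 nM EPAC1, 250 nM RAP1B-BODIPY-GDP and 50 uM GDP, with compounds in a concentration-titration series. After 5 min at room temperature, fluorescence (480 nm ex/540 nm em) is read every 5 min for 30 min. Data are normalized to control ATA and DMSO.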

[2] = target: Rap guanine nucleotide exchange factor 3 (Homo sapiens) (UniProt O95398); assay: Confirmatory qHTS for agonist of cAMP-regulated guanine nucleotide exchange factor 3 (EPAC1) (AID 1645881); also: nearly all actives have a fitted effect of over 75% in size; also: potency is read from the fitted curve at half-maximal effect;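 as to activation: EPAC1 catalysed release of BODIPY-GDP from Rap1B seen as fluorescence loss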
[3] = target: Rap guanine nucleotide exchange factor 4 (Homo sapiens) (UniProt Q8WZA2); assay: Confirmatory qHTS for agonist of cAMP-regulated guanine nucleotide exchange factor 4 (EPAC2) (AID 1645884);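 also: nucleotide exchange releases bodipy-GDP from Rap1 and this lowers its fluorescence; nearly all actives have a fitted effect of over 65% in size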; also: potency is read from the fitted curve at half-maximal effect
Rap guanine nucleotide exchange factor 4 (Homo sapiens), sequence (Q8WZA2 whole entry, looked up): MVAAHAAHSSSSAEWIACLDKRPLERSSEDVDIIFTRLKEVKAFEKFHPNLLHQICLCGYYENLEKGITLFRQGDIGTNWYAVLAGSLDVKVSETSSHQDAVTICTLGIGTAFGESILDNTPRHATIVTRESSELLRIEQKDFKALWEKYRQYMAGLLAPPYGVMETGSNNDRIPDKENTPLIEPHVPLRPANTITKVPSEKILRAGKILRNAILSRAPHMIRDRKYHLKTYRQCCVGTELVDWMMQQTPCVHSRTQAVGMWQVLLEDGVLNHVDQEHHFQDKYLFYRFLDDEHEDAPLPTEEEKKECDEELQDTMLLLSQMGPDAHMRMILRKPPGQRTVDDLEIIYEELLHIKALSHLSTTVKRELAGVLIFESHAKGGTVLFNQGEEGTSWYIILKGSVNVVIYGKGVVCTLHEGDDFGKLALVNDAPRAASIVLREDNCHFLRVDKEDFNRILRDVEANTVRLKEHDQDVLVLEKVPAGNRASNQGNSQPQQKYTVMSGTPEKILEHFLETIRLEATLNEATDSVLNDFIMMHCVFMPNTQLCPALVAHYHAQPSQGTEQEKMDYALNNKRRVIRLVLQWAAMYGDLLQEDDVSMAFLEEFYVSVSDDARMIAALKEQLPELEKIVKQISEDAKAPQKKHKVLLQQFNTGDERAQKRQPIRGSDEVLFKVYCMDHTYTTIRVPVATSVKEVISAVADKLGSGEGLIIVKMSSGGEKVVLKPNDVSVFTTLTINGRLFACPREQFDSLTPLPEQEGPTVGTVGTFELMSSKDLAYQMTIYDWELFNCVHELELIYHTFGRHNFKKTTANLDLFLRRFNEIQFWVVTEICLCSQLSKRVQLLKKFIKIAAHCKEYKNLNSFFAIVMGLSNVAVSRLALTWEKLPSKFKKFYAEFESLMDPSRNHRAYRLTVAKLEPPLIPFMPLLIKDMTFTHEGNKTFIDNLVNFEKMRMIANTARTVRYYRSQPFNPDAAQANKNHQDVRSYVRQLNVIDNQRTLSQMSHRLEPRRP

[4] = target: Rap guanine nucleotide exchange factor 3 (Homo sapiens) (UniProt O95398); assay: Counterscreen qHTS for antagonist of cAMP-regulated guanine nucleotide exchange factor 3 (EPAC1) (AID 1645888);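 also: fluorescence loss as bound BODIPY-GDP is released from Rap1B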
Method in brief: (§1)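 Measured: fluorescence of BODIPY-GDP bound to Rap1B, which falls as exchange proceeds. Conditions include 50 uM competing GDP, 5 and 30 min reads, and a later cAMP challenge for antagonist detection.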

[5] = target: Rap guanine nucleotide exchange factor 3 (Homo sapiens) (UniProt O95398); assay: Counterscreen qHTS for agonist of cAMP-regulated guanine nucleotide exchange factor 3 (EPAC1) (AID 1645889); also: nearly all actives have a fitted effect of over 40% in size; also: potency is read from the fitted curve at half-maximal effect
Method in brief: as §1

Row | Structure (SMILES) | Potency [1] | Potency [2] | activation [3] | activity change, negative = inhibition [4] | Potency [3] | Potency [4] | Potency [5] | activation [5]
1 | CCSc1nc(C)cc(C)c1S(=O)(=O)c1ccccc1C | inactive | inactive | 3.71% [at 17.1 µM, percent relative to cAMP agonist control] | 8% [at 30.8 µM] |  |  |  | 
2 | Cc1ccc([N+](=O)[O-])cc1NC(=O)c1ccc(-c2ccccc2)cc1 | inactive | inactive |  |  | inactive | inactive |  | 
3 | Cc1cc(NC(=O)COC(=O)C(C)Oc2ccc(Cl)cc2Cl)no1 (stereo unspecified) | inactive | inactive |  |  | inactive | inactive |  | 
4 | O=C(c1sc2cc(F)ccc2c1Cl)N1CCN(c2ccccc2)CC1 | inactive | inactive |  |  | inactive | inactive |  | 
5 | O=C(O)Cc1ccc(N=Nc2c(O)c(C(=O)O)cc3ccccc23)cc1 | 33.8 µM (active) | inactive |  |  | inactive | inactive | inactive | 
6 | CC(=O)c1ccc(N2CCN(C(=O)/C=C/c3ccc4ccccc4n3)CC2)cc1 | inactive | inactive |  |  | 89.1 µM (active) | inactive |  | 
7 | COCCN(C(=O)c1cc2c(s1)CCCCC2)c1c(N)n(Cc2ccccc2)c(=O)[nH]c1=O | inactive | inactive |  |  | inactive | inactive |  | 
8 | COC(=O)c1c(-c2ccc(OC)cc2)sc2ccc(OC)cc12 | inactive | inactive |  |  | inactive | inactive |  | 
9 | COc1ccccc1Nc1nc2ccc(C)cc2cc1C#N | inactive | inactive |  |  | inactive | inactive |  | 
10 | N=c1c(S(=O)(=O)c2ccc(Br)cc2)cc2c(=O)n3ccccc3nc2n1C1CCCC1 | inactive | inactive |  |  | inactive | inactive | inactive | 
11 | Cn1c2c(c3ccccc31)CCN1CCC[C@]21c1ccccc1 | inactive | inactive |  |  | inactive | inactive |  | 
12 | COc1ccc(NC(=O)COC(=O)c2ccc(S(=O)(=O)N(C)c3ccccc3OC)cc2)cc1OC | inactive | inactive |  |  | inactive | inactive |  | 
13 | COc1cccc(N(C(=O)c2ccco2)C(C(=O)NC2CCCC2)c2cccnc2)c1 (stereo unspecified) | inactive | inactive |  |  | inactive | inactive |  | 
14 | O=C(/C=C/c1ccco1)NCC1OCCc2ccccc21 (stereo unspecified) | 19 µM (active) | inactive |  |  | inactive | inactive |  | 
15 | Cc1cccc(C(=O)Oc2ccc(/C=N/NC(=O)c3cc(O)cc(O)c3)cc2)c1 | 16.9 µM (active) | inactive |  |  | inactive | inactive |  | 
16 | Brc1ccc(C2Nc3cccc4cccc(c34)N2)cc1 | inactive | inactive |  |  | inactive | inactive | inactive | 
17 | O=C1/C(=C\c2ccc(Br)cc2)SC(=S)N1NS(=O)(=O)c1ccccc1 | 11.2 µM (active) | inactive | 10.7% [at 17.1 µM, percent relative to cAMP agonist control] | 6.09% [at 30.8 µM] |  |  |  | 
18 | Cc1nc(-c2ccc(C(=O)Nc3cccc(Br)c3)cc2)cs1 | inactive | inactive |  |  | inactive | inactive |  | 
19 | Cc1cc(C)cc(NC(=O)CSc2nnc(-c3cc4occc4n3C)n2-c2ccccc2C)c1 | inactive | inactive |  |  | inactive | inactive |  | 
20 | Cc1noc(C)c1COc1ccccc1C(=O)NCCc1ccc(Cl)cc1 | inactive | inactive |  |  | inactive | inactive | inactive | 
21 | O=C(c1ccco1)N1CCn2cccc2C1c1ccccc1 (stereo unspecified) | inactive | inactive |  |  | inactive | inactive |  | 
22 | Cc1ccc(Sc2ncccc2C(=O)N(C)Cc2cccs2)c(C)c1 | inactive | inactive |  |  | inactive | inactive |  | 
23 | COc1ccccc1N(CC(=O)Nc1ccc(Br)cc1F)S(=O)(=O)c1cccs1 | inactive | inactive |  |  | inactive | inactive |  | 
24 | COc1cc(/C=C2\C(=N)N3N=C(S(C)(=O)=O)SC3=NC2=O)cc(OC)c1OCCOc1ccccc1C | 67.5 µM (active) | inactive |  |  | inactive | inactive |  | 
25 | CN1/C(=C\C=C(/C#N)C(=O)Nc2ccc(Cl)cc2)C(C)(C)c2ccccc21 | inactive | 100 µM (active) |  |  | 100 µM (active) | inactive | inactive | 

Row | Structure (SMILES) | Potency [1] | Potency [2] | activation [3] | activity change, negative = inhibition [4] | Potency [3] | Potency [4] | Potency [5] | activation [5]
26 | COC(=O)C1=CN(c2c(C)cc(C)cc2C)C(N)=C(C#N)C1c1cccc(F)c1 (stereo unspecified) | inactive | inactive |  |  | inactive | inactive |  | 
27 | COC(=O)c1nc2nc(C)cc(=O)n2[nH]1 | inactive | inactive |  |  | inactive | inactive |  | 
28 | CN1OC[C@@H]2CN(Cc3ccc(Cl)cc3)[C@H](c3ccc(-n4ccnc4)cc3)C[C@@H]21 | inactive | inactive | 4.62% [at 17.1 µM, percent relative to cAMP agonist control] | 1.17% [at 30.8 µM] |  |  |  | 
29 | COc1ccc(-c2csc(NC(=O)c3ccccc3NS(=O)(=O)c3ccc(F)c(F)c3)n2)cc1 | 22.4 µM (active) | inactive | -1.62% [at 17.1 µM, percent relative to cAMP agonist control] | -3.56% [at 30.8 µM] |  |  |  | 
30 | O=C1/C(=C\c2cc([N+](=O)[O-])ccc2O)SC(=S)N1Cc1ccc(Cl)cc1 | 75.7 µM (active) | inactive |  |  | inactive | inactive |  | 
31 | CCOc1ccc(-n2c(SCC(=O)Nc3ccc(F)cc3)nc3c([nH]c4ccccc43)c2=O)cc1 | inactive | inactive |  |  | inactive | inactive |  | 
32 | CC(C)C(NC(=O)c1ccccc1)C(=O)OCn1nnc2ccccc2c1=O (stereo unspecified) | inactive | inactive |  |  | inactive | inactive |  | 
33 | CC1CCN(c2ccc3c(c2)S(=O)(=O)c2cccc(C(=O)NC4CCCCC4)c2C3=O)CC1 | inactive | 89.1 µM (active) |  |  | 100 µM (active) | inactive | 50.1 µM (active) | 
34 | Cc1cc(S(=O)(=O)N2CCN(CC(=O)N(C)Cc3ccccc3)CC2)ccc1Br | inactive | inactive |  |  | inactive | inactive | inactive | 
35 | CCc1nc2c(OCc3ccc(C(F)(F)F)cc3)cccn2c1N(C)C(=O)c1ccc(OC)cc1 | inactive | inactive | 16% [at 17.1 µM, percent relative to cAMP agonist control] | -20.8% [at 30.8 µM] |  |  |  | 
36 | CCOC(=O)C1CCCCN1Cc1cccc(Oc2ccccc2)c1 (stereo unspecified) | inactive | inactive | 6.17% [at 17.1 µM, percent relative to cAMP agonist control] | -24.9% [at 30.8 µM] |  |  |  | 29% [at 30.8 µM]
37 | Cc1cccc(C)c1-n1nnnc1C(c1ccnc2ccccc12)N(CCC#N)Cc1ccccc1 (stereo unspecified) | inactive | inactive |  |  | inactive | inactive |  | 
38 | COc1cccc(-c2nc(CS(=O)(=O)CC(=O)N3CCN(C)CC3)c(C)o2)c1 | inactive | inactive |  |  | inactive | inactive | inactive | 
39 | Cc1ccc(S(=O)(=O)NCc2ccccc2)cc1C(=O)N1CCCC(C(F)(F)F)C1 (stereo unspecified) | inactive | inactive |  |  | inactive | inactive | inactive | 
40 | COc1ccc(C(=O)n2c(-c3ccco3)nc3ccccc32)cc1 | inactive | inactive | 7.17% [at 17.1 µM, percent relative to cAMP agonist control] | -27.8% [at 30.8 µM] |  |  |  | 10% [at 30.8 µM]
41 | O=C(O)c1ccccc1-c1ccccc1C(=O)Nc1ccc2c(c1)oc(=O)c1ccccc12 | 75.7 µM (active) | inactive |  |  | inactive | inactive | inactive | 
42 | COc1ccc(/C=C2\SC(=S)NC2=O)cc1OS(=O)(=O)c1ccc(NC(C)=O)cc1 | 37.9 µM (active) | inactive |  |  | inactive | inactive | inactive | 
43 | COc1ccc(N2C(=O)CSC2c2cccc(F)c2)c(OC)c1 (stereo unspecified) | inactive | inactive | 2.35% [at 17.1 µM, percent relative to cAMP agonist control] | -18.3% [at 30.8 µM] |  |  |  | 1.09% [at 30.8 µM]
44 | COC(=O)C1=C(C)N(CCCC(=O)O)C(=O)NC1c1ccc(-c2ccccc2)cc1 (stereo unspecified) | inactive | inactive |  |  | inactive | inactive | inactive | 
45 | Cc1nnc(SCc2ccccc2CSc2nnc(C)s2)s1 | inactive | inactive |  |  | inactive | inactive | inactive | 
46 | Cc1ccc2c(c1)C(=O)CC(c1ccccc1)S2 (stereo unspecified) | inactive | inactive | -3.98% [at 17.1 µM, percent relative to cAMP agonist control] | -21.7% [at 30.8 µM] |  |  |  | 6.35% [at 30.8 µM]
47 | O=C(N/N=C/c1c(O)n(-c2ccccc2Cl)c(=O)c2ccccc12)C1COc2ccccc2O1 (stereo unspecified) | 42.6 µM (active) | inactive |  |  | inactive | inactive | inactive | 
48 | CCCc1cc(=O)oc2cc(C)cc(OCC(=O)N[C@@H](CSCc3ccccc3)C(=O)O)c12 | inactive | inactive |  |  | inactive | inactive | inactive | 
49 | CCCCN(CCCC)Cc1cc(=O)oc2cc(C)c(Cl)cc12 | inactive | inactive |  |  | inactive | inactive | inactive | 
